Screen size: about 5,500 compounds; about 2,000 (36%) were called active. Inconclusive results (about 18%) are left out. Rule as the data show it: active = normalized growth mostly below about 0.91 (no sharp cut-off); inconclusive = no clear call, values can overlap the other calls; inactive = mostly above about 0.92. The list shows a part of the results.
Test: chemical genetic growth profiling, strain panel (AID 1159580);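 also: tested at 20 µM; growth read once vehicle control cultures reached saturation at 30 °C; 1 = growth at the plate median or of vehicle wells; lower values mean less growth of the strain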
Conditions: growth OD

Measured: normalized growth

CC(=O)NCCCCCC(=O)O
inactive: S. cerevisiae deletion strains, locus YJL187C, strain SWE1, stronger effect = lower value 1.01 | S. cerevisiae deletion strains, locus YJR043C, strain POL32, stronger effect = lower value 1.01 | S. cerevisiae deletion strains, locus YJR075W, strain HOC1, stronger effect = lower value 1.02 | S. cerevisiae deletion strains, locus YKL009W, strain mrt4, stronger effect = lower value 0.997 | S. cerevisiae deletion strains, locus YKL068W, stronger effect = lower value 0.994 | S. cerevisiae deletion strains, locus YKL085W, strain MDH1 (second series), stronger effect = lower value 0.989 | S. cerevisiae deletion strains, locus YKL085W, strain MDH1, stronger effect = lower value 0.989 | S. cerevisiae deletion strains, locus YKL160W, strain elf1, stronger effect = lower value 1.03 | S. cerevisiae deletion strains, locus YKL190W, strain CNB1, stronger effect = lower value 1.01 | S. cerevisiae deletion strains, locus YKR001C, strain vps1, stronger effect = lower value 1.01 | S. cerevisiae deletion strains, locus YKR026C, strain gcn3, stronger effect = lower value 0.963 | S. cerevisiae deletion strains, locus YKR091W, strain srl3, stronger effect = lower value 0.985 | S. cerevisiae deletion strains, locus YLL001W, strain dnm1, stronger effect = lower value 1.01 | S. cerevisiae deletion strains, locus YLL026W, stronger effect = lower value 1.01 | S. cerevisiae deletion strains, locus YLL041C, strain sdh2, stronger effect = lower value 0.994 | S. cerevisiae deletion strains, locus YLR027C, strain aat2, stronger effect = lower value 1.02 | S. cerevisiae deletion strains, locus YLR039C, strain RIC1, stronger effect = lower value 1.04 | S. cerevisiae deletion strains, locus YLR058C, strain SHM2, stronger effect = lower value 1.02 | S. cerevisiae deletion strains, locus YLR102C, strain apc9, stronger effect = lower value 0.989 | S. cerevisiae deletion strains, locus YLR221C, strain rsa3, stronger effect = lower value 1 | S. cerevisiae deletion strains, locus YLR258W, strain gsy2, stronger effect = lower value 0.992 | S. cerevisiae deletion strains, locus YLR262C, strain YPT6 (second series), stronger effect = lower value 1.02 | S. cerevisiae deletion strains, locus YLR262C, strain YPT6, stronger effect = lower value 1.07 | S. cerevisiae deletion strains, locus YLR268W, strain sec22, stronger effect = lower value 0.996 | S. cerevisiae deletion strains, locus YLR320W, strain mms22, stronger effect = lower value 1 | S. cerevisiae deletion strains, locus YLR330W, strain CHS5, stronger effect = lower value 1.01 | S. cerevisiae deletion strains, locus YLR342W, strain FKS1 (second series), stronger effect = lower value 1 | S. cerevisiae deletion strains, locus YLR342W, strain FKS1, stronger effect = lower value 0.982 | S. cerevisiae deletion strains, locus YLR357W, strain rsc2, stronger effect = lower value 1.01 | S. cerevisiae deletion strains, locus YLR370C, strain arc18, stronger effect = lower value 0.991 | S. cerevisiae deletion strains, locus YLR371W, strain rom2, stronger effect = lower value 0.983 | S. cerevisiae deletion strains, locus YLR384C, strain iki3, stronger effect = lower value 0.983 | S. cerevisiae deletion strains, locus YLR418C, strain cdc73, stronger effect = lower value 0.963 | S. cerevisiae deletion strains, locus YML016C, strain PPZ1, stronger effect = lower value 1.01 | S. cerevisiae deletion strains, locus YML032C, strain rad52, stronger effect = lower value 0.986 | S. cerevisiae deletion strains, locus YML120C, strain ndi1, stronger effect = lower value 1.01 | S. cerevisiae deletion strains, locus YML124C, strain tub3, stronger effect = lower value 0.989 | S. cerevisiae deletion strains, locus YMR058W, strain fet3, stronger effect = lower value 0.981 | S. cerevisiae deletion strains, locus YMR078C, strain ctf18, stronger effect = lower value 1 | S. cerevisiae deletion strains, locus YMR125W, strain sto1, stronger effect = lower value 0.986 | S. cerevisiae deletion strains, locus YMR129W, stronger effect = lower value 0.976 | S. cerevisiae deletion strains, locus YMR205C, strain PFK2, stronger effect = lower value 0.968 | S. cerevisiae deletion strains, locus YMR223W, strain ubp8, stronger effect = lower value 0.976 | S. cerevisiae deletion strains, locus YMR231W, strain pep5, stronger effect = lower value 0.978 | S. cerevisiae deletion strains, locus YMR307W, strain GAS1, stronger effect = lower value 1.01 | S. cerevisiae deletion strains, locus YNL067W, strain RPL9B, stronger effect = lower value 1.02 | S. cerevisiae deletion strains, locus YNL071W, strain lat1, stronger effect = lower value 0.989 | S. cerevisiae deletion strains, locus YNL209W, strain ssb2, stronger effect = lower value 0.994 | S. cerevisiae deletion strains, locus YNL233W, strain BNI4, stronger effect = lower value 1.03 | S. cerevisiae deletion strains, locus YNL248C, strain rpa49, stronger effect = lower value 1.01 | S. cerevisiae deletion strains, locus YNL250W, strain rad50, stronger effect = lower value 0.992 | S. cerevisiae deletion strains, locus YNL271C, strain bni1, stronger effect = lower value 0.971 | S. cerevisiae deletion strains, locus YNL298W, strain CLA4, stronger effect = lower value 0.986 | S. cerevisiae deletion strains, locus YNL307C, strain MCK1, stronger effect = lower value 0.988 | S. cerevisiae deletion strains, locus YNL322C, strain KRE1 (second series), stronger effect = lower value 0.995 | S. cerevisiae deletion strains, locus YNL322C, strain KRE1, stronger effect = lower value 1.01 | S. cerevisiae deletion strains, locus YNR049C, strain mso1, stronger effect = lower value 0.973 | S. cerevisiae deletion strains, locus YNR052C, strain pop2, stronger effect = lower value 0.995 | S. cerevisiae deletion strains, locus YOL006C, strain TOP1, stronger effect = lower value 1.09 | S. cerevisiae deletion strains, locus YOL012C, strain htz1 0.886 | S. cerevisiae deletion strains, locus YOL147C, strain pex11, stronger effect = lower value 0.988 | S. cerevisiae deletion strains, locus YOR001W, strain rrp6, stronger effect = lower value 1.04 | S. cerevisiae deletion strains, locus YOR061W, strain CKA2, stronger effect = lower value 1.02 | S. cerevisiae deletion strains, locus YOR069W, strain VPS5, stronger effect = lower value 1.01 | S. cerevisiae deletion strains, locus YOR070C, strain gyp1, stronger effect = lower value 0.994 | S. cerevisiae deletion strains, locus YOR080W, strain dia2, stronger effect = lower value 0.988 | S. cerevisiae deletion strains, locus YOR083W, strain WHI5, stronger effect = lower value 1.06 | S. cerevisiae deletion strains, locus YOR106W, strain vam3, stronger effect = lower value 1.01 | S. cerevisiae deletion strains, locus YOR136W, strain idh2, stronger effect = lower value 0.985 | S. cerevisiae deletion strains, locus YOR144C, strain elg1, stronger effect = lower value 0.978 | S. cerevisiae deletion strains, locus YOR184W, strain ser1, stronger effect = lower value 0.982 | S. cerevisiae deletion strains, locus YOR265W, strain rbl2, stronger effect = lower value 1.01 | S. cerevisiae deletion strains, locus YOR270C, strain vph1, stronger effect = lower value 0.968 | S. cerevisiae deletion strains, locus YOR290C, strain snf2, stronger effect = lower value 0.939 | S. cerevisiae deletion strains, locus YOR316C, strain cot1, stronger effect = lower value 0.987 | S. cerevisiae deletion strains, locus YPL051W, strain arl3, stronger effect = lower value 1.02 | S. cerevisiae deletion strains, locus YPL055C, strain LGE1, stronger effect = lower value 1.07 | S. cerevisiae deletion strains, locus YPL078C, strain atp4, stronger effect = lower value 1 | S. cerevisiae deletion strains, locus YPL106C, strain sse1, stronger effect = lower value 0.977 | S. cerevisiae deletion strains, locus YPL240C, strain hsp82, stronger effect = lower value 0.99 | S. cerevisiae deletion strains, locus YPR119W, strain clb2, stronger effect = lower value 0.993 | S. cerevisiae deletion strains, locus YPR141C, strain kar3, stronger effect = lower value 0.989 | S. cerevisiae deletion strains, locus YPR163C, strain tif3, stronger effect = lower value 0.98 | S. cerevisiae deletion strains, locus YPR167C, strain met16, stronger effect = lower value 0.977 | S. cerevisiae deletion strains, strain wtn01, stronger effect = lower value 0.976 | S. cerevisiae strains, strain wild type, stronger effect = lower value 1.01

— PubChem BioAssay AID1159580 (chemical genetic matrix, 2015)
